# Data published in PubChem BioAssay (NCI).
# Compounds without any hit were thinned out: in the full panel of roughly 83,000, 20% have a hit.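 Method: cells in 96-well plates; compound added at one concentration; 48 h incubation; percent growth measured; values under 10 scored active.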 Unmarked numbers belong to inactive results. The source made the active and inactive calls.
# System: HL-60(TB) leukemia
# Assay: NCI-60 one-dose screen, 48 h (100 = growth as untreated, 0 = no growth, -100 = all killed)
# Details: 10 µM unless noted
row,SMILES,growth
1,Cc1ccc(C2CC(c3cccc(Nc4ccncc4)c3)=NN2c2ccccc2)cc1 (stereo unspecified),-56.6% (active)
2,O=C1C(Cl)=C(Nc2ccccc2)C(=O)c2ccccc21,-19.5% (active)
3,COc1ccc(-c2nsc3c2NC(=O)CC3c2ccc3c(c2)OCO3)cc1 (stereo unspecified),-22.3% (active)
4,Nc1[nH]nc(Nc2ccccc2)c1-c1nc2ccccc2s1,16.6%
5,COC(=O)c1nc(=S)[nH]c(C(=O)OC)c1C(=O)c1ccc2ccccc2c1,122%
6,Cc1ccc(C)n1/C=C/n1c(C)ccc1C,128%
7,COc1ccc(NC(=O)C2CC3C=CC2C3)c([N+](=O)[O-])c1 (stereo unspecified),86.2%
8,COc1ccc(CC(C)=C(c2ccc(OCCN3CCCCCC3)cc2)c2ccc(OCCN3CCCCCC3)cc2)cc1,-59.8% (active)
9,CC(C)(C)n1cc(-c2ccnc(NCCNS(=O)(=O)c3ccccc3)c2)c(-c2cccc(O)c2)n1,45%
10,C[C@@H]1C[C@H]2C(=O)O[C@@H](C)[C@H](NC(=O)[C@H](Cc3cc(F)cc(F)c3)NC(=O)Nc3ccc(C4CC4)cc3F)C(=O)N3CCC[C@H]3C(=O)N3CCCC[C@H]3C(=O)N[C@@H](C)C(=O)N2C1,20.9%
11,CC(NNC(C)c1ccccc1)c1ccccc1 (stereo unspecified),113%
12,NS(=O)(=O)c1ccc(N2N=C(c3cccs3)CC2c2ccccc2O)cc1 (stereo unspecified),-25.9% (active)
13,O=C(Cc1ccc(/C=C/C(=O)c2ncc[nH]2)cc1)Nc1cc(F)c(F)c(F)c1,7.25% (active)
14,O=c1oc2cc(OS(=O)(=O)C3CC3)ccc2c2c1CCCCCC2,80.1%
15,COc1ccc(C(=O)/C=C/C23c4ccccc4C(c4ccccc42)C2C(=O)NC(=O)C23)cc1 (stereo unspecified),92%
16,C=CC[P+](c1ccccc1)(c1ccccc1)c1ccccc1,4.03% (active)
17,CC(C)Cc1ccc([C@H](C)C(=O)O)cc1,92.9%
18,NC(=O)c1ccc2nc3c(n2c1)C(=O)C(=O)c1ccccc1-3,-42.2% (active)
19,CCOC(=O)c1c(Nc2nc3ccccc3s2)sc2c1CCC(=O)C2,58.7%
20,CC(=O)Nc1ccc2c(c1)/C(=C\C=C/c1ccc([N+](C)(C)C)cc1)c1ccccc1-2,43.7%
21,COC(CCP(=O)(c1ccccc1)c1ccccc1)(C(=O)c1ccccc1)c1ccccc1 (stereo unspecified),7.75% (active)
22,CCN(CC)c1cc(/C=C/c2ccc(OC)c(OC)c2)nc2cc(F)c(F)cc12,112%

row,SMILES,growth
1,CC(=O)CC(C)(C)c1ccc(Cl)cc1,69.9%
2,O=S(=O)(O)c1cccnc1,61.8%
3,Cc1ccc(OCCOCCOCCOCCOc2ccc(C)n(O)c2=S)c(=S)n1O,-7.44% (active)
4,CC1(C)CC(=O)c2c(ccc(C(=O)C[C@H](N)CO)c2N)O1,44.8%
5,COc1ccc(/C=N/NC(=O)CN2CCN(c3cc4c(cc3F)c(=O)c(C(=O)O)cn4C3CC3)CC2)cc1O,92%
6,COc1cc(-c2nc(SCCC(C)C)nc(Nc3ccc(F)cc3)c2C#N)cc(OC)c1OC,84.9%
7,COc1ccc(-c2cn3ccnc3c(-c3ccc4ncn(C5CCCCC5)c4c3)n2)cc1,1.36% (active)
8,Cc1ccc(Cl)cc1NC(=O)CCl,33%
9,O=C1c2cc3c(cc2-c2c1c1ccc(Cl)cc1c(=O)n2CCCn1ccnc1)OCO3,-29.1% (active)
10,O=c1ccn(Cc2cn(-c3c4ccccc4nc4ccccc34)nn2)c(=O)[nH]1,75.7%
11,O=c1[nH]cnc2nc[nH]c12,117%
12,Nc1nc(N)c2nc(-c3cccc(O)c3)c(-c3cccc(O)c3)nc2n1,120%
13,CC(C)CC1C(=O)N2CCC[C@H]2C2(O)O[C@](NC(=O)C3C=C4c5cccc6[nH]c(Br)c(c56)C[C@H]4N(C)C3)(C(C)C)C(=O)N12 (stereo partly specified),1.92% (active)
14,COC(=O)CCC/C=C\C[C@H]1C=CC(=O)/C1=C/C[C@@H](O)CCc1cccc(C(F)(F)F)c1,-18.2% (active)
15,NC(N)=NS(=O)(=O)c1ccc(Nc2ccc3nnc(-c4ccncc4)n3n2)cc1,95%
16,CN(C)c1nc(-c2ccco2)n2nc(-c3ccco3)cc2n1,97.3%
17,Oc1[nH]c2ccccc2c1/C=c1/cc2c(c(-c3ccc(F)cc3)n1)=Nc1ccccc1-2,-39.1% (active)
18,O=C1C=CC2(O)OC(c3ccccc3)CC(=O)C2=C1O (stereo unspecified),50.5%
19,Cc1ccccc1NS(=O)(=O)c1cccc(C(=O)Nc2ccc(Br)cc2)c1,27.6% [25 µM]
20,COc1ccc(C(=O)C(Br)C(Br)C(=O)O)cc1 (stereo unspecified),103%
21,COc1cc(Nc2ncc(F)c(Nc3ccc4c(n3)NC(=O)C(C)(C)O4)n2)cc(OC)c1OC,103%
22,NC(N)=N/N=C/c1ccccc1,99.5%

row,SMILES,growth
1,COc1cc(OCc2cccc(-c3ccc4c(c3)OCCO4)c2C)cc(OC)c1C=O,64%
2,Cc1cc(Nc2ccc(OCc3ccccc3)cc2)nc2cc(O)ccc12,-44.4% (active)
3,OC(COc1cccc2ccccc12)CN1CCN(c2ccccc2Cl)CC1 (stereo unspecified),103%
4,COc1cc(Cl)cc(-c2nn(-c3cccc(NC(=O)Nc4ccc(Cl)c(Cl)c4)c3)cc2-c2ccncc2)c1,-5.12% (active)
5,CCCC(OC(C)=O)c1ccc2c(c1)OCO2 (stereo unspecified),98.7%
6,CCNc1nc2c(cnn2C)c(=O)[nH]1,94.3%
7,C#C[C@@]1(O)[C@@H](CO)O[C@@H](n2cc(Cl)c3c(N)ccnc32)[C@@H]1O,-2.37% (active)
8,O=C(Nc1nc2c(C(F)(F)F)cccc2s1)c1cc(Cl)ccc1O,-38.8% (active)
9,Cc1ccc2sc3c(NCCCN)nc4ccccc4c3c(=O)c2c1,-27.1% (active)
10,ClC(Cl)(Cl)c1nc2nccnc2[nH]1,103%
11,COc1ccc(-c2cc(C(=O)N3N=C(c4ccc(N)cc4)CC3c3ccc(OC)cc3)c3cc(OC)ccc3n2)cc1 (stereo unspecified),-7.72% (active)
12,CSc1ccc(OC(C)=O)cc1C,97.7%
13,O=C(Nc1ccc(F)cc1)Nc1ccc(NC(=O)c2cc(Cl)nc3ccccc23)cc1,63.9%
14,C[C@H](NC(=O)c1snnc1C1CC1)c1c(F)cccc1Cl,146%
15,O=[N+]([O-])c1cc2c(ccc3occc32)o1,5.05% (active)
16,COc1cc2c(=O)n(CCCN(C)C)c3c4cc5c(cc4ccc3c2cc1OC)OCO5,55%
17,CCOC(=O)CCN(C(=O)Nc1ccccc1)C1CCCCC1,113%
18,Clc1cccc(Cl)c1CSc1nc2ccccc2n2cccc12,94.3%
19,Cc1cc(C)c2c(NC(=O)Nc3ccc(Cl)c(Cl)c3)n[nH]c2n1,96.9%
20,CCN(CC)c1ccc(-c2cc(-c3cc(OC)c(OC)c(OC)c3)nc(N3CCOCC3)c2C#N)cc1,-43.4% (active)
21,COc1cccc(/C=C2/C(=O)N(Cc3ccco3)SC2=S)c1OC,94.5%
22,N#CCCN1C/C(=C/c2ccc(Cl)cc2)C(=O)/C(=C/c2ccc(Cl)cc2)C1,-16.5% (active)

row,SMILES,growth
1,OCc1cccc2ccccc12,93.5%
2,Cc1cccc2c(=O)c3c(sc12)c(N1CCNCC1)nc1ccccc13,52.9%
3,CC(C)C[C@@H](NC(=O)[C@@H](Cc1ccccc1)NC(=O)c1cnccn1)B1Oc2ccc(C[C@H](NC(=O)[C@H](Cc3ccc4c(c3)OB([C@@H](CC(C)C)NC(=O)[C@@H](Cc3ccccc3)NC(=O)c3cnccn3)O4)NC(=O)[C@@H](N)CC3CCC4OB([C@@H](CC(C)C)NC(=O)[C@@H](CC5CCCCC5)NC(=O)C5CNCCN5)OC4C3)C(=O)NCCCC[C@@H]3NC(=O)[C@@H](Cc4ccccc4)NC(=O)[C@H](CC(=O)O)NC(=O)CNC(=O)[C@H](CCCNC(=N)N)NC3=O)cc2O1 (stereo partly specified),-2.54% (active)
4,C=C(C)C(C(=O)OCC)(C(=O)OCC)C(C)C,118%
5,C=CCOC(=O)C1=C(C)N(CC)C(=O)NC1c1c(Cl)n(C)c2ccccc12 (stereo unspecified),99.2%
6,Cn1cc(-c2nc(-c3c[nH]c4c(Cl)nccc34)cs2)c2ccccc21,83.3%
7,CCCCNC(=O)c1cc(NCc2cc(O)ccc2O)ccc1O,3.56% (active)
8,Cn1cc(-c2ccc3cc(-c4ccc(CC(=O)Nc5cc(C(C)(C)C)nn5C)cc4)cnc3c2)cn1,25.2%
9,c1cnc2n[nH]c(Nc3ncnc4c3sc3ncccc34)c2c1,96.8%
10,Cc1ccc(/C(CS(=O)(=O)c2ccc(C)cc2)=N\O)cc1,99%
11,COC(=O)c1cc(Br)ccc1O,97.8%
12,COc1ccc(-c2nc(/C=C3\C(=O)N(C)c4ccccc43)c3ccccn23)cc1,41.1%
13,CCCCCCCCCCCCCC,87%
14,O=C1/C(=C/c2ccc(Cl)c(Cl)c2)CN(C(=O)CCN2CCC(=NO)CC2)C/C1=C\c1ccc(Cl)c(Cl)c1,-16% (active)
15,COc1ccc(/C=C/c2c(C(=O)/C=C/c3cccs3)c(C)nc3ccccc23)cc1,69.6%
16,CN(C)CCOc1nc2c3ccncc3cc(-c3cccc(Cl)c3)c2c2cnccc12,33.4%
17,CCCCCCC(C(=O)OCC)(C(=O)OCC)C1CCCCCC1,106%
18,Nc1n[nH]c2cc(F)c([C@@H]3Nc4ccc5[nH]ncc5c4[C@H]4C5CCC(C5)[C@@H]34)cc12 (stereo partly specified),-22.4% (active)
19,CC(=[N-])N1CCC[C@@H](Nc2c3ccccc3nc3ccccc23)C1.[Cl][Pt].[NH-]CCC[NH-],17%
20,CCCC(CCC)Oc1ccc(CCCC2=C(O)c3ccccc3C(=O)C2=O)cc1,37.5%
